TEAD-YAP block = TEAD-YAP interaction inhibition; HEK-TIYL cells, TEAD-Gal4/YAP UAS-luciferase luminescence; inhibition, % at 9.12 µM; 640,000 compounds, 1.4% hits; in the data active = inhibition above about 32%;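 also: 0% = median of test compound wells and 100% = reference inhibitor wells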
GPR151 ag = activates the human receptor GPR151 | 650,000 compounds, 1% hits | PathHunter beta-arrestin GPR151 cells, luminescence | AID 1508602 | Q8TDV0 | activation, % at 11.2 µM; in the data active = activation above about 4.9%;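 also: 0% = median of compound wells and 100% = cells with positive control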
MITF primary = inhibitors of human MITF. AlphaScreen MITF homodimerization, bead proximity signal. AID 1259374. O75030. 650,000 compounds, 0.91% hits. inhibition, % at 2.6 µM; in the data active = inhibition above about 50%;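 also: 0% = vehicle wells with protein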
FBW7 act = activators of human E3 ligase FBW7 | Q969H0 | AlphaScreen FBW7–phospho-cyclin E peptide binding, activator screen | normalized activity (activation), % at 26.1 µM | 650,000 compounds, 0.13% hits; in the data active = normalized activity above about 1.9%;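 also: purified mutant Fbw7 with reduced substrate affinity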
Target sequence (Q969H0 whole entry, looked up): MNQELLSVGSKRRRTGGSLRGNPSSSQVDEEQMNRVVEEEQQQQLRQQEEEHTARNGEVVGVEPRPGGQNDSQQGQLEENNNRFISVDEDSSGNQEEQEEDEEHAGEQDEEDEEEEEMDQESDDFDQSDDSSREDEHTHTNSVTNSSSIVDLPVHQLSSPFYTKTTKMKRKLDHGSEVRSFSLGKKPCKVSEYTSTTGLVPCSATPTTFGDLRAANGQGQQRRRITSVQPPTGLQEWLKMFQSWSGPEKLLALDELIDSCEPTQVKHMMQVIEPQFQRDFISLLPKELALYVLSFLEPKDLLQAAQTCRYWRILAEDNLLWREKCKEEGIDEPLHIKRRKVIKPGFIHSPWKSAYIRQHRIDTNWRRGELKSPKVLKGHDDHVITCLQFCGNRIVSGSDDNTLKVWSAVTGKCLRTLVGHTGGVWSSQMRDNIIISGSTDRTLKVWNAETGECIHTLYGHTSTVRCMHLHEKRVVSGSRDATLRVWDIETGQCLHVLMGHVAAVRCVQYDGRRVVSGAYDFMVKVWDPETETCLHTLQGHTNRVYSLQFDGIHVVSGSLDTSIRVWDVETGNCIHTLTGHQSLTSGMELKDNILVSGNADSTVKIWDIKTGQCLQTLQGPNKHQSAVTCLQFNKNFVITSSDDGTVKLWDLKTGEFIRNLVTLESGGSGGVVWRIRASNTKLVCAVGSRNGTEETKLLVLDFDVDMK
Starred values were filed as active, the others as inactive. Only some compounds are listed: those with a hit (about 3.5% of all), similar ones and a draw of the others.

SMILES	TEAD-YAP block	GPR151 ag	MITF primary	FBW7 act
CC(=O)c1ccc(Nc2ccc(-c3ccc4c(c3)OCCO4)nn2)cc1	-49	0	9	0
CCCOc1cc(C(N)CC(=O)OC)ccc1OC (stereo unspecified)	4	1	0	0
Cc1ccc(C)c(N2CCN(C(=O)C34CC5CC(C3)CC(n3nnc(C)n3)(C5)C4)CC2)c1	37*	-1	24	1
Cn1c(CNc2nc3ccccc3n2CCN2CCOCC2)nc2ccccc21	-13	-1	12	0
CCOc1cc2c(c([N+](=O)[O-])c1)NC(C(=O)O)C1CC=CC21 (stereo unspecified)	13	-1	73*	-1
COc1ccc(-c2cncc3ccc(C(=O)N[C@H](C)c4ccccc4)nc23)cc1	61*	1	15	1
C=CCOC(=O)c1cc(-c2ccc(/C=N/n3nnnc3N)o2)ccc1Cl	8	1	11	0
O=C(CSc1ccsc1[N+](=O)[O-])Nc1cc(F)ccc1F	32*	1	49	0
Cc1ccc(S(=O)(=O)N(CC(=O)NCC2CCCO2)c2ccccc2Cl)cc1 (stereo unspecified)	5	1	-19	0
Cc1nnc(SCC(=O)c2cc(C)n(Cc3cccs3)c2C)s1	62*	1	2	0
CC(NC(=O)c1ncoc1-c1cccs1)c1ccncc1 (stereo unspecified)	-8	-1	-3	0
CCN1CCN(CCOc2ccc(C(=O)c3ccccc3)cc2)CC1	-3	-1	41	0
CC1(C)Cc2c(sc3nc(SCC(=O)c4ccc(Cl)cc4)nc(SCC(=O)c4ccc(Cl)cc4)c23)CO1	-6	1	-3	0
CC(=O)c1cccc(-c2nc(NCCc3ccc(O)cc3)c3ncn(C(C)C)c3n2)c1	63*	-1	-8	0
COc1cc(NC(=O)C2CCCO2)cc(OC)c1OC (stereo unspecified)	1	-1	18	1
CCc1ccc(N2CC(C(=O)NCC(C)(C)CNC(=O)C3CC(=O)N(c4ccc(CC)cc4)C3)CC2=O)cc1 (stereo unspecified)	9	-1	13	4.5*
CCCc1cc(=O)oc2c(C)c(OC/C=C/c3ccccc3)ccc12	-1	0	12	0
Cc1cc(NCCOc2ccccc2)nc(-c2ccc(N3CCN(C)CC3)cc2)n1	17	0	-8	0
CCOC(=O)C1CCN(CCC(=O)Nc2cccc(F)c2)CC1	2	1	-1	0
COC(=O)C1=CN(Cc2ccc(Cl)cc2)C=C(C(=O)OC)C1c1ccc(OC)c(OCc2ccccc2)c1	55*	-2	-13	0
COc1ccc2[nH]c(C)cc(=S)c2c1	42*	1	7	0
CC(=O)Nc1cc(NC(=O)c2cc3n(n2)C(C(F)(F)F)CC(c2ccco2)N3)ccc1C (stereo unspecified)	4	-1	6	0
COC(=O)c1ccc(C)c(NS(=O)(=O)c2ccc(Cl)cc2)c1	54*	-1	-6	0
COc1cc2nc(NC3CCN(Cc4ccccc4)CC3)nc(NCCO)c2cc1OC	-3	2	6	0
C=CCn1ccc2c(OCC(=O)NCCOC)cccc2c1=O	-15	1	-5	0
SMILES	TEAD-YAP block	GPR151 ag	MITF primary	FBW7 act
COc1cccc(NC(=O)Cn2c(C)cc(=O)c3cccc(OC)c32)c1	49*	3	6	1
O=C(Nc1ccc(O)cc1)c1cc2ccccn2n1	56*	-3	6	0
CC(C)(CO)NCc1ccccc1OCc1ccc(Cl)cc1	3	1	7	0
c1ccc(Nc2nc(N3CCc4ccccc4C3)nc3c2ncn3C2CCCCC2)cc1	32*	-1	15	0
CC(C)c1ccc2nc(SCC(=O)N3CCOCC3)c(C#N)cc2c1	36*	-1	0	0
O=C(COc1cccc2ccc(N3CCOCC3)nc12)Nc1cccc(F)c1	34*	3	1	0
CN(C)C(=O)n1nnc2ccccc21	59*	0	14	0
COc1ccc(C(=O)[C@@H]2[C@@H](c3ccc(OC)cc3)C(C#N)(C#N)[C@H]3C=Cc4ccccc4N23)cc1	63*	3	21	0
CC(C)(C)c1ccc(/C=C2\SC(N3CCOCC3)=NC2=O)cc1	0	0	-4	0
CC(=O)c1cccc(-c2nc(N)c3ncn(-c4ccsc4)c3n2)c1	56*	0	-7	0
CCOc1ccc(/C=C2\NC(=S)N(C)C2=O)c(OCC)c1	10	0	11	0
CCCNc1ccnc2c(-c3cccc(N(C)C)c3)cnn12	32*	1	5	-1
c1ccc2c(c1)CCN(c1nccc(Nc3ccc(N4CCOCC4)cc3)n1)C2	41*	1	7	0
Cn1c(-c2ccccc2)cn2cc(-c3ccccc3)nc12	100*	-2	-9	0
CC(C)N1CCC(=NNC(=O)c2cc(O)c(O)c(O)c2)CC1	3	0	85*	0
CC(=O)Oc1ccc(N2C(=O)c3cccc([N+](=O)[O-])c3C2=O)cc1	-8	1	5	0
O=C(CCc1nnc2n(Cc3ccc(F)cc3)c(=O)c3ccccc3n12)Nc1ccccc1	-3	-1	4	0
CCN1/C(=C\C(C)=O)Sc2ccc3ccccc3c21	-1	-1	11	0
COc1cccc(CNC(=O)c2cc3ccc(-c4cn[nH]c4C)cc3[nH]2)c1	1	0	21	1
COc1ccc(COC(=O)c2cccc(S(=O)(=O)NCc3ccccc3)c2)cc1F	45*	1	-3	0
O=C(Nc1ccc(Oc2ccccc2)cc1)c1cccc(S(=O)(=O)N2CCOCC2)c1	34*	1	3	0
CCOC(=O)c1ccc(NC(=O)CN2C(=O)CSCC2=O)cc1	11	3	-4	0
COc1ccc(CN2CCN(Cc3ccccc3[N+](=O)[O-])CC2)c(OC)c1OC	4	-1	23	0
CC(=O)c1c(C)[nH]c(C(=O)COC(=O)c2c(C)nn(-c3ccccc3)c2C)c1C	49*	3	22	0
COc1cccc(C2(CC(=O)N3CCOCC3)CC(=O)N(CCN(C)C)C2=O)c1 (stereo unspecified)	9	-1	6	2.0*
COC(=O)c1ccc(C)c(NS(=O)(=O)c2ccc3c(c2)OCCO3)c1	57*	1	3	0
CC(=O)Nc1nc2ccc(NC(=O)c3c([N+](=O)[O-])cnn3C)cc2s1	53*	-1	7	0
COc1ccc(C(=O)/C(=C\c2ccco2)N2C=CC=CC2=C(C#N)C#N)cc1	43*	-4	5	0
O=C(Nc1ccc(F)cc1)c1ccc2c(=O)n(Cc3cccc(Br)c3)c(=S)[nH]c2c1	-1	0	-3	0
O=C1/C(=C\c2ccco2)N2CCC1CC2	-1	1	20	0
